From PubChem BioAssay (NCATS) come the findings set out here.

Several values for one entry are separate records, joined by “and”; a condition that tells them apart may be missing. Identical values can stand only once. Records with an inconclusive call do not appear. A number with no mark means an inactive call. Activity calls are given as the source filed them. The call rests on the fitted dose curve; in most records, active means well fitted curve in the direction sought with a large enough effect; inconclusive means small, poorly fitted or top-dose-only effect, or another doubt; inactive means no such curve, though single readings can be large; an effect the other way counts as inactive or inconclusive.

What is called viability is a read-out of living cells in per cent, often relative to untreated cells.

A short description of the first test: Quantitative highthroughput screen to assess conditional lethalithy of SEM cells grown in Human Plasma-Like Medium with dialyzed fetal bovine serum (HPLM+ds) (AID 1963882). Further: nearly all actives have a fitted effect of over 35% in size. The settings on record: SEM B-ALL cells in HPLM+ds, CellTiter-Glo viability, 48 h; series mostly up to 45.8 µM; viability: at the top concentration. The method, boiled down: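 Each medium arm—HPLM with 10% dialyzed FBS, or RPMI1640 with 5 mM glucose and 10% untreated or dialyzed FBS—was screened against an 11-point, 3-fold compound titration for 48 h at 37 °C, with CellTiter-Glo luminescence as endpoint.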
Background: Cellular ATP, detected with luciferase, serves as a proxy for viable cell number.
Regarding `Cc1ccccc1-n1c(Cn2ncc3c(N)ncnc32)nc2cccc(C)c2c1=O`, the “viability” value was 104%.

As for `CC=C(C)C(=O)N[C@@H](c1ccccc1)[C@@H](O)C(=O)O[C@H]1C[C@@]2(O)[C@@H](OC(=O)c3ccccc3)[C@@H]3[C@]4(OC(C)=O)CO[C@@H]4C[C@H](O)[C@@]3(C)C(=O)[C@H](OC(C)=O)C(=C1C)C2(C)C`, the “viability” value was 21.9%.

In the case of `c1ccc2c(CN3CCNCC3)cccc2c1`, the “viability” value was 86.2%.

The next test can be described thus: Cellular viability qHTS for adrenocortical cancer (ACC) cell line SW-13 (AID 1963989). Further: nearly all actives have a fitted effect of over 65% in size. Further: potency means the concentration at half of the fitted maximal effect.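 On activity (max response): cells grown in serum-free medium with ITS supplement; on the % scale 0 is the no-effect control and ±100 the full control effect.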 The settings on record: SW-13 ACC cells viability, CellTiter-Glo, 48 h; activity (max response): hits give low values. An outline of the steps: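 IC50 and maximal-response values come from four-parameter logistic fits of titration data. SW-13 cells in serum-free medium received compounds (up to 46 uM final) for 48 h before CellTiter-Glo luminescence.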
(In general: In qHTS, concentration-response curves come from the screen itself.)
As to `O=C1CN2CCOC2(c2ccccc2Cl)c2cc(Cl)ccc2N1` (stereo unspecified), the activity (max response) is -4.14%.

Turning to `ClCCCN1CCN(c2cccc(Cl)c2)CC1`, the activity (max response) is -6.01%.

Regarding `CCC(=O)O[C@H]1CC[C@H]2[C@@H]3CCC4=CC(=O)CC[C@]4(C)[C@H]3CC[C@]12C`, the activity (max response) was -15%.

Consider `CCc1cc2c(s1)-n1c(C)nnc1CN=C2c1ccccc1Cl`, for which the activity (max response) was 12.2%.

As to `O=C(CBr)Nc1ccc(Cl)cc1C(=O)c1ccccc1F`, the activity (max response) is -3.92%.

For the compound `CC(=O)N1N=C(c2ccc(N)cc2)c2cc3c(cc2C[C@H]1C)OCO3`, the activity (max response) was -25.9%.

For `Clc1ccc(C(c2ccc(Cl)cc2)C(Cl)(Cl)Cl)cc1`, the activity (max response) was 4.08%.

`O=C(Nc1ccccc1-c1ccc(Cl)cc1)c1cccnc1Cl`: the activity (max response) was -12.7%.

Take `C[C@]12CC[C@H](O)CC1=CC[C@@H]1[C@@H]2CC[C@]2(C)C(=O)CC[C@@H]12`: the activity (max response) is 3.86% and -7.41%.

For `Oc1ccc([C@H]2CNCc3c2ccc(O)c3O)cc1O`, the activity (max response) is -10.4%.

Take `CC(CCc1ccccc1)NC(C)C(O)c1ccc(O)cc1` (stereo unspecified): the activity (max response) was -14.3%.

Turning to `CCOC(=O)C(c1c(O)c2ccccc2oc1=O)c1c(O)c2ccccc2oc1=O`, the activity (max response) was 16.4%.

Consider `COc1cc([C@@H]2c3cc4c(cc3[C@@H](O)C3COC(=O)C32)OCO4)cc(OC)c1O` (stereo partly specified), for which the Potency was 0.316 µM (active).

As to `CN1CCc2cc(Cl)c(O)cc2[C@H]2c3ccccc3CC[C@@H]21`, the activity (max response) is -19.8%.

Take `CC(C)=CCN1CC[C@@]2(C)c3cc(O)ccc3C[C@@H]1[C@@H]2C`: the Potency is 39.8 µM (active).

As for `c1cc2c(c(N3CCNCC3)c1)OCCO2`, the activity (max response) is -0.802%.

As to `CCCCCCCCCC(CC)c1ccc(S(=O)(=O)O)cc1` (stereo unspecified), the Potency is 31.6 µM (active).

Consider `C/C(O)=C(\C#N)C(=O)Nc1cc(Br)ccc1Br`, for which the activity (max response) is -6.51%.

Regarding `O=S(=O)(O)C(F)(F)C(F)(F)C(F)(F)C(F)(F)F`, the activity (max response) is 12.3%.

As for `S=C(SSC(=S)N1CCCCC1)N1CCCCC1`, the activity (max response) was -0.757%.

For `CCC(=O)C(CCN(C)C)(c1ccccc1)c1ccccc1`, the activity (max response) was -1.08%.

`C[C@]12CC[C@H]3[C@@H](CCC4=CC(=O)CC[C@@H]43)[C@@H]1CC[C@@H]2OC(=O)CCc1ccccc1`: the activity (max response) was -0.27%.

As for `O=C(Nc1ccc(Br)cc1)c1cc(Br)cc(Br)c1O`, the activity (max response) was -19.7%.

Regarding `CCOP(=O)(NC(C)C)Oc1ccc(SC)c(C)c1` (stereo unspecified), the activity (max response) is -12.8%.

Turning to `C[C@]12CC[C@H]3[C@@H](CC=C4C[C@@H](O)CC[C@@]43C)[C@@H]1CC[C@@H]2O`, the activity (max response) is 5.93%.

On to `COP(=S)(OC)SCN1C(=O)c2ccccc2C1=O`, for which the activity (max response) was 6.58%.

On to `CC(CC(C#N)(c1ccccc1)c1ccccc1)N(C)C` (stereo unspecified), for which the activity (max response) was -32%.

In the case of `CCC(COC(=O)c1cc(OC)c(OC)c(OC)c1)(c1ccccc1)N(C)C` (stereo unspecified), the activity (max response) is -2.65%.

Turning to `Cc1sc2c(c1C)C(c1ccc(Cl)cc1)=NC(CC(N)=O)c1nnc(C)n1-2` (stereo unspecified), the activity (max response) was -21.6%.

`C#C[C@]1(O)CC[C@H]2[C@@H]3CCC4=CC(=O)CC[C@]4(C)[C@H]3CC[C@@]21C`: the activity (max response) is 3.93%.

On to `Clc1ccc(CSC(Cn2ccnc2)c2ccc(Cl)cc2Cl)cc1` (stereo unspecified), for which the Potency is 8.2 µM (active).

As to `CC(C)=CCOc1c2occc2cc2ccc(=O)oc12`, the activity (max response) was -12.5%.

On to `CC1(C)CC/C(=C/c2ccc(Cl)cc2)C1(O)Cn1cncn1` (stereo unspecified), for which the activity (max response) was 3.72%.

Regarding `c1ccc2c(CN3CCNCC3)cccc2c1`, the activity (max response) is 3.38%.

On to `CCN(CC)Cc1nccn1-c1ccc([N+](=O)[O-])cc1C(=O)c1ccccc1Cl`, for which the activity (max response) was -3.26%.

On to `N#CC(C#N)=Cc1ccc(O)c(O)c1`, for which the activity (max response) is 13.2%.

The nature of a further test: Cellular viability qHTS for adrenocortical cancer (ACC) cell line NCI-H295R (AID 1963990).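 Further: 0% = DMSO only wells and -100% = full killing with cytotoxic reference compound; nearly all actives have a fitted effect of over 60% in size.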 The settings on record: CellTiter-Glo ATP luminescence, 48 h; series mostly up to 46.1 µM; activity change, negative = viability loss: at the top concentration. An outline of the steps: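 Adrenocortical carcinoma cells, suspended at 300 000 cells/mL in serum-free DMEM plus ITS, rested overnight before pin transfer of compound. After two days' incubation, ATP-dependent luminescence was recorded and curve-fitted.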
Regarding `CC(=O)N1N=C(c2ccc(N)cc2)c2cc3c(cc2C[C@H]1C)OCO3`, the “activity change, negative = viability loss” value is -9.52%.

`C[C@]12CC[C@H](O)CC1=CC[C@@H]1[C@@H]2CC[C@]2(C)C(=O)CC[C@@H]12`: the Potency result is “inactive”.

Regarding `CC(CCc1ccccc1)NC(C)C(O)c1ccc(O)cc1` (stereo unspecified), the “activity change, negative = viability loss” value was -5.57%.

Take `CCOC(=O)C(c1c(O)c2ccccc2oc1=O)c1c(O)c2ccccc2oc1=O`: the “activity change, negative = viability loss” value is -5.28%.

In the case of `C#C[C@]1(O)CC[C@H]2[C@@H]3CCC4=CC(=O)CC[C@]4(C)[C@H]3CC[C@@]21C`, the “activity change, negative = viability loss” value is 1.31%.

`CC(C)=CCOc1c2occc2cc2ccc(=O)oc12`: the “activity change, negative = viability loss” value was -26.1%.

As for `c1ccc2c(CN3CCNCC3)cccc2c1`, the “activity change, negative = viability loss” value is 6%.
